Test results published in the supplement of paper PMC12632987.

T1: USP38, Q8NB14
T1 chain: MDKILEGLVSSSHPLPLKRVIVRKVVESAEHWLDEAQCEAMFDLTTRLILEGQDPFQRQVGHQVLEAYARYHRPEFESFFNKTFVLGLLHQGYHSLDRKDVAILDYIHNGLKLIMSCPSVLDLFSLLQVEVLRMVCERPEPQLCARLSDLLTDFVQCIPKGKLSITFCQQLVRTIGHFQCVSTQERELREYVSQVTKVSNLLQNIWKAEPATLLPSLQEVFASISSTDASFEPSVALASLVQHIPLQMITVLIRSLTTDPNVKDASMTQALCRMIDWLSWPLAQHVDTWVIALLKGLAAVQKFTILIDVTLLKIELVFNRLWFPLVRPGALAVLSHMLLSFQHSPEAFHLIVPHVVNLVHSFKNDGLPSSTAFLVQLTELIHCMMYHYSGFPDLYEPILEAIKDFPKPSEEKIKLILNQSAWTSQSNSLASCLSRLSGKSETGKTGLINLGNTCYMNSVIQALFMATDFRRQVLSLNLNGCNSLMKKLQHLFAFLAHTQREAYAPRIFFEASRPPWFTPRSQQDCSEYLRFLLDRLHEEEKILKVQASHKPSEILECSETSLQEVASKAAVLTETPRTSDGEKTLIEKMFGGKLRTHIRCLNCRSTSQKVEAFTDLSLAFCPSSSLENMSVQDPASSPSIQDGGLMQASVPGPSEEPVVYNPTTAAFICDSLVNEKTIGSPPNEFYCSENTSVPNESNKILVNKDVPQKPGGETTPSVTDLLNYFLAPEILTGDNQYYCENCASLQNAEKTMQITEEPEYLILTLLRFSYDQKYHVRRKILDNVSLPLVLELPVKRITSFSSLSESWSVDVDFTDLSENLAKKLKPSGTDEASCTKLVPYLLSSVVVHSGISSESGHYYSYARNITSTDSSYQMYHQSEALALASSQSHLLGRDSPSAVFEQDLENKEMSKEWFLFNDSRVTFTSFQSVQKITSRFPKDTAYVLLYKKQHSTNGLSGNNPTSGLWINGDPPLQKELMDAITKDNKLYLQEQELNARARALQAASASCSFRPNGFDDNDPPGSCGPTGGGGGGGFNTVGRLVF

B1: usp_38_diff_out_15_85_150 (protein)
chain: TPEELKAEIEREIEEAERLLERAEELLRDPEAPLEEIRRVLDEAAEALGRADHLARELRRLSPEYRAYVEEVLKRLDELVDRLEELAREAFLREADELEA
B2: usp_38_diff_out_14_54_124 (protein)
chain: MEELERLLEEAERALREAEEALERAERLLEEGGPLEEIRRELDRAARAIGRLGEALRRARALATDPEVKKRLEELEKKADELVDRYNELARRALEMEAER
B3: usp_38_diff_out_14_75_134 (protein)
chain: SEKEELEERLAALEARLEALVAEGVISGRLEVELGAVLHTARLAIEAGRLEEARRLLDIAEEALADPARAREILRANEDFIVSTHLRLELERLAAEEAAR
B4: usp_38_diff_out_15_114_143 (protein)
chain: SEEEEAEEELRRLEIEEGLRVAEELLAELEELRKRGRLTPAREERLLLGLEGLAILAIELGDEELARRVLEALRALAEISSPETRARAEALAAELEAAMA
B5: usp_38_diff_out_14_75_131 (protein)
chain: SEREELERRLEELRARLAALEAAGVITGRKVVKLGGALHVAELAIRAGRLEEARKILDIVEEALDDPERADEILDENEDFIVDTYKELALAEIEAEEAAR
B6: usp_38_diff_out_15_85_152 (protein)
chain: SPEEIKKEIKKEIEKAKELIKEAKKLLKDPNAKLEEIRKVLDEAAKALGKAEYLARELRKLSPEYREEVKEYLKELDELVDELEKLEREAFLRMAEEQEA
B7: usp_38_diff_out_14_54_127 (protein)
chain: DEEIKRLLEEARKYLEEAKKALAELKELVAAGAAPEEVFAAYDKAADAIAKAGEAIRRLMRLSTDPEVRKEAREIQEEADKLVDEMTEAVTAAQEKAAEA
B8: usp_38_diff_out_14_75_132 (protein)
chain: SEKEELEKRLEELEKRLEELEKEGKLTGRLVVELGGVLHVAREAIEAGKLETAKKLLEIAEQALEDPERAREILRENEDFIVDTYKELALEEIEKEEAER
B9: usp_38_diff_out_15_17_145 (protein)
chain: DEEARRLELEAERAAMDAVIADARATLTRLAAKAKAAGWAEVAAEYEAAIAALDAGDLEAAAEHLERAARLLWDKNPRDATIAGGLAYALRRKVELDRLE
B10: usp_38_diff_out_15_42_146 (protein)
chain: SQLEEELRLIVEAMEAERDRVVADVATLPEAKLKRLARRNLEGAKGEAERTGDPVAAEIAALYEEGLANPATLKAKMQEAVRLTYDRAIAEVRRRMEEEA
B11: usp_38_diff_out_15_85_147 (protein)
chain: ALEELRRELEEAIREARRLLEEARKLLAEKTPEALKAAREALDRAAEHLGRAAELLRELRRAGADPAELARLQAELDELVDEYEKLALELFEKEIELQEA
B12: usp_38_diff_out_15_114_140 (protein)
chain: SAEEEAAEELRQREIAAGRDVARDLLAELRELKKRGRLTPAREERLLLGLEGLARLAIELGDEELARLVLEALDAFAEISDPETQARARALRAELEAAMA
B13: usp_38_diff_out_14_75_137 (protein)
chain: SRKEELRERLAEARARLDALVAEGRITGRLEVELRGILHIAEEAIEAGRLEEAERLLDIAERALDDPANARAIIRANEDFIVSTAKKLDLERIEEEEERR
B14: usp_38_diff_out_14_54_128 (protein)
chain: DEEIERLLEEARKKLEELKKLKEELKKLVKAGASMEEIFAAYDKAADAAAAAGEAIRRLRKLSTDPEVKEEARKLEEEVNKLLDEVTELVTEALERAAER
B15: usp_38_diff_out_14_75_135 (protein)
chain: SEREELERRLEELEERLARLVAEGVISGRTEVKLGAVLHVARLAIEEGRLEEARKLLEIVERALADPERADEILEENEDFIVSTYLELELRRLAEEEAKR
B16: usp_38_diff_out_15_114_142 (protein)
chain: SAEEEAEEELRELEIKAGKDVAEELLEELKELRKRGRLTPAREERLLLGLRGLAILAIELKNKELAELVLEALEEFAKISDPETRAEAEKLAAELKKAMA
B17: usp_38_diff_out_15_85_153 (protein)
chain: SPEEIKKEIEREIEEAERLIEEARRLLEDPEAPLEEVREVLDEAARHLGRAQHLARELRRLSPEYREFVKEAEKRLDELVDELEELAREAHLREAEELEA
B18: usp_38_diff_out_14_75_138 (protein)
chain: SREEELRKRLEEAEARLAELVAQGKITGRKEVELRGILHIAREAIEAGRLEEAEKLLDIAEEALENPEKAKEIIDENEDFIVSTAKELALREIEEEEKRR
B19: usp_38_diff_out_14_54_125 (protein)
chain: MEELEKLLKEAEKALKEAEKALAAAEALLEAGGPLAEIRALLDAAARAIGAAGEALRKARALATDPEVKKKLEELRKRADELVDRYNELARRALEREAAA
B20: usp_38_diff_out_14_54_126 (protein)
chain: SERLRRLLEEARRKLAEAERYLEEAEKALEEGAPLEEIERLLDEAARALGAAARALREAATLATDPESRAELEELRARADELTDRYTELAREAFLRRLEE
B21: usp_38_diff_out_15_114_139 (protein)
chain: SEEEEAEEELRKLEIEQGKKVAEDLLAELERLAKEGRLTPAREERLLLGLKGLAKLAIELKDKELAELVLKALEAFAKISSPEHRKEAEKLAKELKEAMA
B22: usp_38_diff_out_15_17_144 (protein)
chain: DPESEALYREALRANIASVFDEAAAIAAKRAARAEAEGNAELAAALRRLRDLLEHRDETPLADIAAAARELAALAEEAGDYRTAAIAGGVAAAAEELAEL
B23: usp_38_diff_out_14_2_99 (protein)
chain: AKEELEKATKETLKVLKEAIKKAKELLKEVKKDPSKAEEATKKLFEEWDKAADAVGKLAKLIEEHKEERKLNKEAIEKVNKELTELTKVTLEALEEAAKA
B24: usp_38_diff_out_14_75_129 (protein)
chain: SEREKLEERLEAAEARLAALVAAGVISGRTEVKLGAVLHVARLAIEQGDLETAEKLLEIVEKALADPANADKILDENEDFIVSTYKELALRELEEEEKKR
B25: usp_38_diff_out_14_2_98 (protein)
chain: AEEELKKATEETLKVLDEAIKKAKELKERVKKDPSLAEEAREELFKAWDKAADAVGELAKLMEEHRELRELNKKAVEEVNKKLTELTEELLEALELAAEA
B26: usp_38_diff_out_14_75_130 (protein)
chain: SMKEELEKRLEELEERLKELEEKGVLTGRTVVELGGVLYVARLAIEAGDLETAEKLLEIAEKALEDPENAKEILDENEDFIVSTHIELELRRIEEEEAAR
B27: usp_38_diff_out_14_75_133 (protein)
chain: SEREELEKRLEELRARLAALVAAGVISGRLEVELGAVLYTAELAIEAGKLEEAKKLLDIAEAALDDPANAKAILDANEDFIVSTYKELELERIEREEEEE
B28: usp_38_diff_out_15_114_141 (protein)
chain: SAEEEAAAELREREVAAGLAVARDLLAELEELARRGRLTPAREERLLLGLRGLARLAIELGDRELAEEVLRALDAFAAIASPELRAEAEALRAELEAAMA
B29: usp_38_diff_out_15_85_151 (protein)
chain: SPEELKKKIEEKLEEARRLLEEARRLLADPNAPLEEIRKVLDEAARALGEAEHLARELRKLSPEYREEVEKYLKELDELVDELEALAREAFLREAEAQEA
B30: usp_38_diff_out_14_54_123 (protein)
chain: SEELEELLEEARRALEEARRALREAERLLREGGPLEEVREALDRAARAIGRLGEALRRARALATDPEVLKELERLEKEADELVDRYTELARRALEMEAER
B31: usp_38_diff_out_14_75_136 (protein)
chain: SEREELRARLAAARARLDALVAAGVISGRLEVELGAVLHVAALAIEAGDLETARRLLDIVEAALADPARAREILRAAEDFIVDAYKRLELRRIEEEEEER
B32: usp_38_diff_out_15_85_149 (protein)
chain: KIEELKKQLQAAIDEAEALLAEAEALLKKGTPEALEAARKALDAAAKAIGQADQLLRELRKAGADKEELEAYQKRLDALTDRYEALARELFEKEMELQEK

Target: T1, USP38, Q8NB14
Experiment: median log2 fold change of GCK-ALFA target abundance (FLAG IP / Myc IP barcode read proportion) (log2 ratio); each designed protein is fused to an ALFA-tag nanobody in HEK293 cells to bring the named protein to FLAG-tagged glucokinase (GCK); Myc marks an untargeted standard; higher = target protein stabilised (more abundant)
Conditions: target protein: 3xFLAG-MCP-GCK-ALFA reporter; HEK293 landing pad (RPLP)
Procedure, shortened: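 An ALFA-nanobody-fused binder library was recombined into HEK293 landing-pad cells and induced with 2 μg mL^−1 doxycycline. Cells were transfected with a plasmid expressing a FLAG-tagged target and a Myc-tagged standard. After 48 h, lysates underwent anti-FLAG and anti-Myc immunoprecipitation, and circular RNA barcodes were reverse transcribed, amplified and sequenced. Target abundance is the per-binder median log2 ratio of FLAG to Myc barcode read proportions. Barcodes needed ≥10^−7 proportion in both replicates, binders ≥3 barcodes per replicate, and a 10^−6 pseudocount was added; the two replicates were pooled.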

| Binder | median log2 fold change |
| --- | --- |
| B1 | 0.0224 |
| B2 | 0.191 |
| B3 | 0.0715 |
| B4 | -0.119 |
| B5 | 0.103 |
| B6 | 0.113 |
| B7 | 0.232 |
| B8 | -0.63 |
| B9 | -0.0496 |
| B10 | -0.607 |
| B11 | 0.0216 |
| B12 | 0.0749 |
| B13 | 0.124 |
| B14 | -0.492 |
| B15 | -0.475 |
| B16 | 0.0926 |

| Binder | median log2 fold change |
| --- | --- |
| B17 | -0.141 |
| B18 | 0.163 |
| B19 | -0.00832 |
| B20 | 0.0528 |
| B21 | 0.292 |
| B22 | 0.158 |
| B23 | -0.478 |
| B24 | 0.261 |
| B25 | -0.576 |
| B26 | -0.097 |
| B27 | 0.198 |
| B28 | 0.234 |
| B29 | 0.0262 |
| B30 | 0.491 |
| B31 | 0.0109 |
| B32 | 0.113 |
